Compounds without any hit were thinned out: in the full panel of roughly 83,000, 20% have a hit.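 How to read the values: 0–100, growth inhibition (40 = 60% inhibited); 0, no net growth; -100 to 0, cell death (-40 = 40% of starting cells died; -100 = all dead).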 The source made the active and inactive calls. How the source made its calls: active means growth percent below 10; inactive means the rest.
What was measured:
Assay in all cases: NCI-60 one-dose screen, 48 h (100 = growth as untreated, 0 = no growth, -100 = all killed)
Settings in all cases: 10 µM unless noted
NCI-H23 lung = tested on: NCI-H23 lung
NCI-H226 lung = tested on: NCI-H226 lung
NCI-H322M lung = tested on: NCI-H322M lung
HOP-62 NSCLC = tested on: HOP-62 NSCLC
NCI-H460 lung = tested on: NCI-H460 lung
HOP-92 NSCLC = tested on: HOP-92 NSCLC
NCI-H522 lung = tested on: NCI-H522 lung
A549/ATCC NSCLC = tested on: A549/ATCC NSCLC
786-0 renal = tested on: 786-0 renal
COLO 205 colon = tested on: COLO 205 colon

Measured: growth

NNC(=O)c1sc2nc(-c3cnccn3)cc(-c3cccs3)c2c1N
inactive: NCI-H23 lung 98.6% | NCI-H226 lung 89.7% | NCI-H322M lung 74.4% | HOP-62 NSCLC 91.6% | NCI-H460 lung 103% | HOP-92 NSCLC 101% | NCI-H522 lung 101% | A549/ATCC NSCLC 102% | 786-0 renal 108%

COc1ccc(-c2no[n+]([O-])c2Nc2ccccc2Br)cc1
inactive: NCI-H23 lung 91.8% | NCI-H322M lung 96.8% | HOP-62 NSCLC 84.5% | NCI-H460 lung 101% | HOP-92 NSCLC 73% | NCI-H522 lung 81.4% | A549/ATCC NSCLC 102% | 786-0 renal 106%
active: NCI-H226 lung -13%

C#C[C@]1(O)CC[C@H]2[C@@H]3CC=C4c5sc(-c6ccccn6)nc5CC[C@]4(C)[C@H]3CC[C@@]21C
inactive: NCI-H23 lung 81.2% | NCI-H226 lung 94.4% | NCI-H322M lung 90.6% | HOP-62 NSCLC 77.5% | NCI-H460 lung 75.9% | HOP-92 NSCLC 110% | NCI-H522 lung 91.6% | A549/ATCC NSCLC 85.7% | 786-0 renal 24.5%

N/C(=N\OC(=O)CSc1nc2ccccc2s1)c1ccc2ccccc2c1
inactive: NCI-H23 lung 95.3% | NCI-H226 lung 99.6% | NCI-H322M lung 101% | HOP-62 NSCLC 92% | NCI-H460 lung 108% | HOP-92 NSCLC 95.9% | NCI-H522 lung 91.2% | A549/ATCC NSCLC 102% | 786-0 renal 103%

O=[N+]([O-])c1ccc(-c2nnc(SCc3ccc(O)c4ncccc34)n2-c2ccccc2)cc1
active: NCI-H460 lung 5.75% | HOP-92 NSCLC -24.4% | NCI-H522 lung 9.93%
inactive: NCI-H23 lung 13.7% | NCI-H226 lung 87.3% | NCI-H322M lung 41.7% | HOP-62 NSCLC 23.2% | A549/ATCC NSCLC 22.4% | 786-0 renal 30.8%

CC(C)SC1=NC(=C(C(=N1)NC2=ClC=CC=C2)C#N)C3=CC=CC=C3
inactive: NCI-H23 lung 37.7% | NCI-H226 lung 69.3% | NCI-H322M lung 28% | HOP-62 NSCLC 72.9% | NCI-H460 lung 22.2% | HOP-92 NSCLC 76.6% | NCI-H522 lung 84.5% | A549/ATCC NSCLC 35.2% | 786-0 renal 34.7% | COLO 205 colon 71.4%

COc1ccc(-c2nnc(SCc3ccc(O)c4ncccc34)o2)cc1
inactive: NCI-H23 lung 38.2% | NCI-H226 lung 63.7% | NCI-H322M lung 49.3% | HOP-62 NSCLC 32.2% | NCI-H460 lung 14.9% | NCI-H522 lung 27.2% | A549/ATCC NSCLC 41.2% | 786-0 renal 38.2% | COLO 205 colon 102%
active: HOP-92 NSCLC -2.2%

COc1ccc([C@@H]2[C@@H](O)C(=O)N2c2cc(OC)c(OC)c(OC)c2)cc1
inactive: NCI-H23 lung 25.6% | NCI-H322M lung 43.1% | HOP-62 NSCLC 22.7% | A549/ATCC NSCLC 23.3% | 786-0 renal 19.2%
active: NCI-H226 lung -7.75% | NCI-H460 lung 3.07% | HOP-92 NSCLC -1.78% | NCI-H522 lung -21.2%

CCOP(=O)(OCC)OC[C@]12CCC(C)(C)C[C@H]1C1=CC[C@@H]3[C@@]4(C)C/C(=C\c5cccnc5)[C@H](OP(=O)(OCC)OCC)C(C)(C)[C@@H]4CC[C@@]3(C)[C@]1(C)CC2
inactive: NCI-H23 lung 18.3% | NCI-H226 lung 34.2% | NCI-H322M lung 61.1% | HOP-62 NSCLC 36.8% | NCI-H460 lung 10.8% | NCI-H522 lung 19.8% | A549/ATCC NSCLC 16.3% | 786-0 renal 36.2%
active: HOP-92 NSCLC -1.51% | COLO 205 colon -5.36%

O=C(/C=C1\C=CN(CCCCF)c2ccccc21)n1ccc2ccccc21
inactive: NCI-H23 lung 98.5% | NCI-H226 lung 91.9% | NCI-H322M lung 93.3% | HOP-62 NSCLC 93% | NCI-H460 lung 113% | HOP-92 NSCLC 90.9% | NCI-H522 lung 94.7% | A549/ATCC NSCLC 104% | 786-0 renal 107%

CC(c1ccccc1)N1C(=O)/C(=C/c2csc(C#N)n2)SC1=S (stereo unspecified)
inactive: NCI-H23 lung 101% | NCI-H226 lung 97% | NCI-H322M lung 99.8% | HOP-62 NSCLC 103% | NCI-H460 lung 106% | HOP-92 NSCLC 85.5% | NCI-H522 lung 75.4% | A549/ATCC NSCLC 95.8% | 786-0 renal 91%

COc1ccc(OC)c([C@H]2c3[nH]c4ccccc4c3C[C@H]3C(=O)N(CCCCCCC(=O)NO)CC(=O)N23)c1
inactive: NCI-H23 lung 100% | NCI-H226 lung 103% | NCI-H322M lung 93.3% | HOP-62 NSCLC 85.4% | NCI-H460 lung 87.1% | HOP-92 NSCLC 82% | NCI-H522 lung 69.2% | A549/ATCC NSCLC 106% | 786-0 renal 99.5%

Nc1ccc(-c2nnc(SCc3ccc(O)c4ncccc34)o2)cc1
active: NCI-H23 lung 3.69% | NCI-H226 lung -12.5% | NCI-H322M lung -0.446% | HOP-62 NSCLC -5.24% | NCI-H460 lung -46.8% | HOP-92 NSCLC -36.8% | NCI-H522 lung -2.05% | A549/ATCC NSCLC -1.54% | 786-0 renal 7.93%

O=C(Nc1cccc(-c2nc(-c3ccc(NC(=O)c4cccs4)cc3Cl)no2)c1)Nc1ccc(NC(=O)C2CC2)c(C(F)(F)F)c1
active: NCI-H23 lung -49.8% | NCI-H226 lung -46.4% | NCI-H322M lung -5.29% | HOP-62 NSCLC -44% | NCI-H460 lung -56.9% | HOP-92 NSCLC -40% | NCI-H522 lung -34.5% | A549/ATCC NSCLC -27.7% | 786-0 renal -30.7%

O=C1Nc2ccc(Br)cc2/C1=N\c1nnc(-c2ccc(Cl)cc2)o1
inactive: NCI-H23 lung 79.8% | NCI-H226 lung 80.3% | NCI-H322M lung 94.2% | HOP-62 NSCLC 66% | NCI-H460 lung 46.3% | HOP-92 NSCLC 79.7% | NCI-H522 lung 59.8% | A549/ATCC NSCLC 54% | 786-0 renal 91.4%

COc1ccc(CN2C(=O)/C(=C/c3nc(CO)cs3)SC2=S)cc1
inactive: NCI-H23 lung 92.6% | NCI-H226 lung 101% | NCI-H322M lung 97.5% | HOP-62 NSCLC 104% | NCI-H460 lung 100% | HOP-92 NSCLC 63.4% | NCI-H522 lung 35.6% | A549/ATCC NSCLC 95.7% | 786-0 renal 51.2%

COc1cnc2c(c1)C(=O)c1c-2n(CCCn2ccnc2)c(=O)c2cc(OC)c(OC)cc12
active: NCI-H23 lung -1.32% | NCI-H322M lung -8.33% | HOP-62 NSCLC -47.5% | NCI-H460 lung -47.9% | HOP-92 NSCLC -12.2% | NCI-H522 lung -80.5% | A549/ATCC NSCLC -14.9% | 786-0 renal -14.9%
inactive: NCI-H226 lung 29.7%

N/C(=N\c1nc2c(Cl)cccc2s1)C(Cl)(Cl)Cl
inactive: NCI-H23 lung 93.2% | NCI-H226 lung 107% | HOP-62 NSCLC 40.8% | NCI-H460 lung 24.2% | HOP-92 NSCLC 64.3% | NCI-H522 lung 89.1% | A549/ATCC NSCLC 30% | 786-0 renal 90.9% | COLO 205 colon 51.9%
active: NCI-H322M lung 0.236%

COC(=O)[C@@]1(C)CC[C@]2(C)CC[C@]3(C)C(=CC(=O)[C@@H]4[C@@]5(C)Cc6c(n(CC#CCN7CCN(C)CC7)c7ccccc67)C(C)(C)[C@@H]5CC[C@]43C)[C@@H]2C1
inactive: NCI-H23 lung 84.7% | NCI-H226 lung 98.5% | NCI-H322M lung 91.5% | HOP-62 NSCLC 113% | NCI-H460 lung 22.4% | HOP-92 NSCLC 83% | NCI-H522 lung 100% | A549/ATCC NSCLC 69.4% | 786-0 renal 67.8%

Cn1cc(-c2nn3cc(-c4cccnc4)nc3s2)c2ccccc21
active: NCI-H460 lung 9.94% | NCI-H522 lung -12.9%
inactive: NCI-H23 lung 30.1% | NCI-H226 lung 30.2% | NCI-H322M lung 55.3% | HOP-62 NSCLC 39.1% | HOP-92 NSCLC 26.1% | A549/ATCC NSCLC 44% | 786-0 renal 59.7%

COc1cc2cc(Oc3ccc(NC(=O)Nc4cc(C(F)(F)F)cc(C(F)(F)F)c4)cc3)c(C)nc2cc1OCCN(C)C
inactive: NCI-H23 lung 104% | NCI-H226 lung 98.6% | NCI-H322M lung 109% | HOP-62 NSCLC 101% | NCI-H460 lung 107% | HOP-92 NSCLC 127% | NCI-H522 lung 102% | A549/ATCC NSCLC 104% | 786-0 renal 106% | COLO 205 colon 115%

C(=C(\C1=NCCN1)n1cnc2ccccc21)/c1cccc2ccccc12
active: HOP-92 NSCLC 8.37%
inactive: NCI-H23 lung 90.7% | NCI-H226 lung 76.4% | NCI-H322M lung 88.2% | HOP-62 NSCLC 88.6% | NCI-H460 lung 101% | NCI-H522 lung 79.4% | A549/ATCC NSCLC 94% | 786-0 renal 92.5% | COLO 205 colon 106%

COc1ccc2c(ccn2C(=O)N2c3ccccc3Sc3ccccc32)c1
inactive: NCI-H23 lung 40.3% | NCI-H226 lung 51.6% | NCI-H322M lung 52.6% | HOP-62 NSCLC 35.3% | NCI-H460 lung 14.2% | HOP-92 NSCLC 25.4% | A549/ATCC NSCLC 43.8% | 786-0 renal 50.1%
active: NCI-H522 lung -26.8%

COc1ccc(S(=O)(=O)n2cc(C=O)c3ccccc32)c(OC)c1
inactive: NCI-H23 lung 79.4% | NCI-H226 lung 70.6% | NCI-H322M lung 102% | HOP-62 NSCLC 77.9% | NCI-H460 lung 98.5% | HOP-92 NSCLC 43.3% | NCI-H522 lung 97.7% | A549/ATCC NSCLC 93.2% | 786-0 renal 94.2% | COLO 205 colon 108%

CCN1C(=O)N(CC)C2SC(N/N=C/c3ccccc3F)=NC21 (stereo unspecified)
inactive: NCI-H23 lung 31.6% | NCI-H226 lung 45.1% | NCI-H322M lung 53.3% | HOP-62 NSCLC 30.9% | A549/ATCC NSCLC 27.3% | 786-0 renal 30.6%
active: NCI-H460 lung 4.97% | HOP-92 NSCLC 8.68% | NCI-H522 lung -35.6%

C#Cc1ccc(NC(=O)c2ccc(/C=C/C(=O)c3nccn3C)cc2)c(F)c1
inactive: NCI-H23 lung 11.4% | NCI-H226 lung 42.8% | NCI-H322M lung 19.8% | HOP-92 NSCLC 67.5% | NCI-H522 lung 20.4% | A549/ATCC NSCLC 19.9% | 786-0 renal 37.7% | COLO 205 colon 73%
active: HOP-62 NSCLC 2.11% | NCI-H460 lung 6.28%

C/C(=C(/c1ccc(O)cc1)c1ccc(OCCN2CCCCCC2)cc1)c1ccccc1
inactive: NCI-H23 lung 45.5% | NCI-H226 lung 75.7% | NCI-H322M lung 67% | HOP-62 NSCLC 65.8% | NCI-H460 lung 19.2% | HOP-92 NSCLC 45% | NCI-H522 lung 65.6% | A549/ATCC NSCLC 56.7% | 786-0 renal 35.5%

O=S(=O)(Nc1ccc(-n2cnc3cc(-c4ccc(O)cc4)ccc32)cc1)C1CC1
inactive: NCI-H23 lung 101% | NCI-H226 lung 96.2% | NCI-H322M lung 90.9% | HOP-62 NSCLC 86.8% | NCI-H460 lung 88.7% | HOP-92 NSCLC 115% | NCI-H522 lung 73.7% | A549/ATCC NSCLC 82.2% | 786-0 renal 86.6% | COLO 205 colon 123%

Source: PubChem BioAssay (NCI)
